Among the data in PubChem BioAssay AID2314 (National Center for Advancing Translational Sciences (NCATS), 2010) are max response values, retold here.

Structures are written as SMILES. Where “and” joins values, the source holds several entries; their conditions need not be identical. Equal values may be shown once. The whole screen tested about 300,000 compounds, of which about 37,000 (12%) were called active. Cut-off read from the data, not from the text of the source: active = max response mostly above about 13% (no sharp cut-off); inactive = mostly below about 14%. Shown is part of a subset that was picked to be rich in actives. Where a structure was tested more than once in an assay, its records may differ in their call.

A short description of this experiment: Cycloheximide Counterscreen for Small Molecule Inhibitors of Shiga Toxin. Note: read at 38.3 µM for the half of the compounds with a filed dose; 0% is about no effect. Particulars: cell reporter, cycloheximide protein synthesis inhibition counterscreen; stronger effect = higher value. (In general: A counterscreen serves to expose hits that act by an unwanted route or on another target.)
Take `CCOCCCNC(=O)C(NC(=O)CNC(=O)c1ccccc1)c1ccc(OC)cc1` (configuration not stated): the max response is -3.78% (inactive).
Under `COc1ccc(-c2nc(N)ncc2-c2ccc(Cl)cc2)c(O)c1` stands -1.99% (inactive); under `Cc1cc(C)cc(C(=O)OCC(=O)NCCNC(=O)COC(=O)c2cc(C)cc(C)c2)c1`, 19% (inactive); under `CC(=O)Oc1ccc2c(=O)oc(-c3ccc([N+](=O)[O-])cc3)nc2c1`, 1.51% (inactive).
Under `CC(Cc1cccs1)NC(=O)c1cccc(Cl)c1` (configuration not stated) stands 54.9% (active); under `c1ccc2c(NC3C4CC5CC(C4)CC3C5)nc(N3CCOCC3)nc2c1` (configuration not stated), -3.82% (inactive); under `CN(C)CCOCCOc1ccc(Cl)c2ccccc12`, -1.16% (inactive).
Under `COCC(C)NC(=O)c1ccc(Cl)c(Cl)c1` (configuration not stated) stands 0.894% (inactive).
On to `CCN(CC)c1ccc(/C=N/NC(=O)CNC(=O)c2cccs2)cc1`, for which the max response was 19.2% (active).
For `COC(=O)c1cc(S(=O)(=O)N2CCC(C(N)=O)CC2)oc1C`, the max response is -3.53% (inactive).
On to `Cc1ccc(/C=C2\CCn3c2nc2cc(C(=O)O)ccc2c3=O)c(C)c1`, for which the max response was 8.18% (inactive).
The result for `COc1cccc(-c2cc(C(=O)N/N=C/c3ccc(OC)c(COC(C)=O)c3)c3ccccc3n2)c1` reads 2.97% (inactive); that for `O=C(N[C@@H](Cc1ccccc1)C(=O)OCc1ccccc1)c1nc[nH]c1C(=O)N[C@@H](Cc1ccccc1)C(=O)OCc1ccccc1`, -1.4% (inactive); that for `N#CCC(=O)N/N=C/c1ccc(SCC(=O)Nc2ccccc2)o1`, 2.34% (inactive).
For the compound `S=C(c1ccccc1)N1CCCC1`, the max response was -0.586% (inactive).
The result for `Cc1ccc(NC(=S)N(CCN2CCCCC2)Cc2ccco2)cc1C` reads 6.6% (inactive).
With `O=C(NCc1ccccn1)c1cc2ccccc2oc1=O`, the max response was 36% (active).
Under `Oc1[nH]c2ccc(Br)cc2c1N=Nc1nn[nH]n1` stands 1.76% (inactive); under `CCN(CC)CCN(C(=O)c1ccc(S(=O)(=O)N2CCOCC2)cc1)c1nc2cc3c(cc2s1)OCCO3`, 13.6% (active).
Under `CCOC(=O)c1cccc(NC(=O)CCc2nnc3ccc(N4CCOCC4)nn23)c1` stands 0.592% (inactive).
As to `O=C(/C=C/c1ccc(F)cc1)NCCNC(=O)/C=C/c1ccc(F)cc1`, the max response was -1.57% (inactive).
Under `CC(C)c1nnc(NC(=O)COC(=O)/C=C/c2ccc([N+](=O)[O-])cc2)s1` stands -2.23% (inactive).
The result for `COc1ccccc1-c1noc(CSc2nc(C)cc(=O)[nH]2)n1` reads 1.82% (inactive); that for `CC(NC(=O)c1ccc(N2CCNCC2)c([N+](=O)[O-])c1)C12CC3CC(CC(C3)C1)C2` (configuration not stated), -1.62% (inactive).
With `Cc1nnc(NC(=O)CCCOc2ccccc2)s1`, the max response is -3.73% (inactive).
Turning to `CC(=O)Cc1nsc(NC(=O)c2ccc(COc3ccc(C)cc3)o2)n1`, the max response is 4.45% (inactive).
Turning to `COc1ccc(Cl)cc1CSc1ncn[nH]1`, the max response was 1.38% (inactive).
Under `CCOC(=O)Cn1c(=O)n(Cc2ccc(OC)cc2)c(=O)c2cccnc21` stands -5.57% (inactive); under `COC(=O)C1=CN(c2ccc(F)c(F)c2)C=C(C(=O)OC)C1c1ccc([N+](=O)[O-])cc1`, 4.1% (inactive); under `CCc1nc2sc(C(=O)O)c(N)c2c2c1CCCC2`, -1.77% (inactive).
Under `Cc1ccc2nc(-c3ccc(Br)cc3)cn2c1` stands 17.6% (active); under `Cc1ccc(C2Nc3cccc4cccc(c34)N2)cc1`, 2.47% (inactive); under `Cc1ccc2c(c1)N(CC(=O)NCCCN1CCCCC1)C(=O)c1cccnc1O2`, 1.05% (inactive).
With `Clc1ccccc1SCc1nc2ccccc2[nH]1`, the max response was 52.8% (active).
As to `C=CCn1c(=NC(=O)c2ccc(S(=O)(=O)N3CCCC3)cc2)sc2cc(NC(C)=O)ccc21`, the max response is -4.67% (inactive).
Under `CCN1CC(CN(C)Cc2nc(-c3ccc(Cl)cc3)no2)CC1=O` (configuration not stated) stands 6.16% (inactive); under `COc1ccccc1CNS(=O)(=O)CC12CCC(CC1=O)C2(C)C` (configuration not stated), -1.52% (inactive).
For `Cc1cccc(CN2CCC(n3nccc3NC(=O)c3ccccc3C)CC2)n1`, the max response was 2.27% (inactive).
Regarding `CCc1ccccc1NC(=O)/C(=C/c1ccccc1)c1ccccc1`, the max response is 8.5% (inactive).
The result for `CCOC(=O)N1CCN(C(=O)CSc2ccc(Cl)cc2)CC1` reads 20.3% (active); that for `COc1ccc(CNC(=O)CSc2n[nH]c(N)n2)cc1OC`, -3.7% (inactive); that for `COc1ccc(C2C=C(c3ccc(Br)cc3)Nc3nc(NS(C)(=O)=O)nn32)cc1` (configuration not stated), -3.16% (inactive).
Consider `CCc1ccc(Oc2coc3cc(OC(=O)c4cc5ccccc5oc4=O)ccc3c2=O)cc1`, for which the max response is 12% (inactive).
For `O=C(CSc1nc(Nc2ccccc2)nc(N2CCOCC2)n1)Nc1cc(Cl)ccc1O`, the max response was 7.58% (inactive).
As for `Oc1ccccc1N1CCN(c2ncnc3sc(-c4ccccc4)cc23)CC1`, the max response is 9.53% (inactive).
As to `COC(=O)c1c(NC(=O)c2cccs2)sc2c1CCCC2`, the max response was 9.75% (inactive).
The result for `COC(=O)c1ccc(COC(=O)c2cnccn2)cc1` reads -1.89% (inactive).
The result for `CSc1ncccc1C(=O)OCC(=O)N1CCOCC1` reads -5.04% (inactive); that for `O=C(Nc1ccc(Oc2ccccc2)cc1)c1ccco1`, 37.5% (active).
In the case of `COCCNC(=S)N/N=C/c1c(C)[nH]c2ccccc12`, the max response was 8.43% (inactive).
Regarding `COc1cc(CO)c(C2(CO)CCCC2)cc1OC`, the max response was -4.97% (inactive).
The result for `O=C(NCCCn1ccnc1)c1cc(-c2ccccc2)on1` reads 27.9% (active).
Under `O=C(O)C1CC=CCC1C(=O)NCCc1ccccc1` (configuration not stated) stands -2.55% (inactive).
Under `NC(=O)N/N=C\c1cccs1` stands 5.02% (inactive).
For the compound `COCCNC(=O)Nc1ccc2nc(-c3ccco3)c(-c3ccco3)nc2c1`, the max response was -4.08% (inactive).
The result for `O=C(Oc1ccc2c(c1)CCC2)N1CCOCC1` reads 53.5% (active).
Under `Cc1cc(-c2ccc(S(=O)(=O)N3CCc4ccccc4C3)s2)on1` stands -3.48% (inactive); under `O=C(NNC(=S)NC1CCCCC1)c1ccccc1Cl`, 5.48% (inactive).
Consider `O=C(Nc1ccc2c(c1)C(=O)OC2)Nc1cccc2ccccc12`, for which the max response was 8.24% (inactive).
Regarding `CC(C)C(NS(=O)(=O)c1ccc(-c2ccc(Br)cc2)cc1)C(=O)O` (configuration not stated), the max response was 7.4% (inactive).
The result for `Cc1ccc(N(CC(=O)Nc2cccc(N(C)S(C)(=O)=O)c2)S(C)(=O)=O)cc1` reads -1.08% (inactive).
The result for `N#CC(=C1SC=CS1)c1nc(-c2ccccc2)cs1` reads 58.5% (active).
Turning to `COc1ccc(/C(C)=N/Nc2cc(C(F)(F)F)ccc2Cl)c(OC)c1`, the max response was -5.52% (inactive).
Under `CC1CCCN(c2ccc(C(=O)NCCc3ccccc3)cn2)C1` (configuration not stated) stands 66.7% (active); under `O=S(=O)(c1cccc(S(=O)(=O)N2CCC(n3nnc4ccccc43)CC2)c1)N1CCCCC1`, -11.1% (inactive).
Under `COc1ccc(C2/C=C\CN(S(=O)(=O)c3cccs3)CC(=O)N2Cc2ccc(F)cc2)cc1` (configuration not stated) stands 8.73% (inactive) and 13.8% (active).
The result for `COc1cc(Cl)c(C)cc1NC(=O)COC(=O)c1cc(SC)ccc1Cl` reads -1.86% (inactive); that for `COC(=O)c1ccccc1Sc1c(/C=N/OCc2ccc(Cl)cc2)c(C(F)(F)F)nn1C`, 3.42% (inactive).
On to `O=C(O)C1CC=CCC1C(=O)Nc1ccccc1C(=O)N1CCN(c2ccccc2)CC1` (configuration not stated), for which the max response was -3.82% (inactive).
In the case of `O=C(C1CCN(S(=O)(=O)c2ccc(Br)s2)CC1)N1CCN(C2CCCCC2)CC1`, the max response was 3.94% (inactive).
Under `COc1ccc(Cl)cc1C(=O)NCc1cn(C)nc1C` stands -4.09% (inactive).
Under `O=C(OCC(=O)c1cccs1)c1ccc([N+](=O)[O-])o1` stands 3% (inactive).
Under `CCOC(=O)c1[nH]c2c(c1C)C(=O)CC(c1ccc(N(C)C)cc1)C2` (configuration not stated) stands 25.5% (active).
On to `O=C(N/N=C/c1ccc(O)cc1)/C(=C/c1ccc([N+](=O)[O-])cc1)NC(=O)c1ccccc1`, for which the max response is 5.92% (inactive).
`CC1=C(/C=C/C(C)=C/C=C/C(C)=C/C=C/C=C(C)/C=C/C=C(C)/C=C/C(=O)[C@]2(C)C[C@@H](O)CC2(C)C)C(C)(C)C[C@H](O)C1`: the max response is 9.8% (inactive).
Take `COc1ccc(-c2nc3cc([N+](=O)[O-])ccc3o2)cc1OC`: the max response is 24% (active).
With `O=C(OCc1nnc(-c2ccccc2)o1)c1ccc2c(c1)C(=O)N(CCc1ccccc1)C2=O`, the max response is -1.64% (inactive).
Under `O=C1/C(=C/c2ccc3c(c2)OCO3)CCC/C1=C\c1ccc2c(c1)OCO2` stands 0.534% (inactive); under `CCn1nnnc1SCC(=O)c1ccc(C)cc1C`, 56.3% (active); under `Cc1cc(/C=C2\SC(=O)N(C)C2=O)c(C)n1-c1cccc(C(=O)O)c1`, 10.2% (inactive).
The result for `CSc1ccc(/C=N\NC(=O)COc2ccc(Cl)cc2Br)cc1` reads 11.1% (inactive).
Under `CCO[C@@H]1OC(C(=O)NCc2nc3ccccc3[nH]2)=C[C@H](C2CCCCC2)[C@H]1CCCO` stands -1.94% (inactive).
Turning to `FC(F)(F)C1CCCN(c2nsc3ccccc23)C1` (configuration not stated), the max response was -4.78% (inactive).
Under `C/C(CC(=O)Nc1ccc(Cl)cc1)=N\NC(=O)C(=O)NCCO` stands 7.42% (inactive); under `c1ccc(-c2cc(N3CCCCC3)c3ccccc3n2)cc1`, -6.32% (inactive); under `O=C(c1ccccc1)C(Cn1cncn1)C(Sc1ccccc1)c1ccccc1` (configuration not stated), -6.69% (inactive).
The result for `COC(=O)N/N=C/c1cn(CCCOc2ccc(C)cc2)c2ccccc12` reads 44.1% (active); that for `O=C(CCn1c(SCC(=O)c2ccccc2)nc2ccccc2c1=O)NCc1ccc(F)cc1`, -3.48% (inactive).
Regarding `Cc1ccc(S(=O)(=O)c2c(COC(=O)c3cccc(Cl)c3)c(-c3ccccc3)nn2C)cc1`, the max response was -6.17% (inactive).
Under `O=C(NC(=S)NC1CCSC1=O)c1ccccc1F` (configuration not stated) stands 24.5% (active); under `Cc1ccc(C)c(-n2nnnc2SCC(=O)c2c(N)n(C)c(=O)n(C)c2=O)c1`, -2.92% (inactive).
The result for `CC1=NN(c2ccccc2)C(=O)C1C(=O)c1ccc([N+](=O)[O-])cc1` (configuration not stated) reads 20.6% (inactive).
